Cycloheximide cs: affects cycloheximide protein synthesis inhibition readout, counter-screen; cell reporter, cycloheximide protein synthesis inhibition counterscreen; 300,000 compounds, 12% hits; AID 2314; max response, %; in the data active = max response mostly above about 13%, no sharp cut-off; inactive = mostly below about 14%; also: read at 38.3 µM for the half of the compounds with a filed dose; 0% is about no effect
Pf growth 96h: P. falciparum growth inhibition at 96 hours | P. falciparum luciferase reporter growth, 96 h | Potency, µM (titrated, usually from 28.7 µM), inactives show at the highest dose activity change, negative = inhibition, hits mostly inhibitors | 320,000 compounds, 6.9% hits | AID 504834; also: potency is read from the fitted curve at half-maximal effect; % is scaled to controls: 0 for no effect and ±100 for the full control effect
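Compounds incubated with erythrocytes infected by luciferase-expressing P. falciparum (2% hematocrit, 0.05% parasitemia final) for 96 hours, 37 C in 5% CO2. Growth inhibition scored as decreased luciferase luminescence.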
NS1 inh: blocks influenza NS1 protein function. AID 2326. Potency, µM (top dose mostly 46.1 µM), for the others: at the highest dose activity, positive = more growth. 270,000 compounds, 0.4% hits; calls by dose curve; also: potency is read from the fitted curve at half-maximal effect; actives are rising curves; nearly all actives have a fitted effect of over 50% in size
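A cell-based growth assay was used: compounds that relieve NS1-induced slow growth of budding yeast raise OD600. Assay medium was yeast nitrogen base with ammonium sulphate and -URA supplement, pH 6.0, with 2% galactose.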
SARS PLP yeast: SARS-CoV PLP inhibition in yeast. S. cerevisiae expressing SARS-CoV PLpro, growth rescue. Potency, µM (doses to about 32.9 µM), for the others: top-dose activity, positive = growth rescue, actives largely listed as activators. 330,000 compounds, 0.19% hits. AID 485353; calls by dose curve; also: potency is read from the fitted curve at half-maximal effect; 0% is about no effect; nearly all actives have a fitted effect of over 55% in size
Pf growth 48h: P. falciparum growth inhibition at 48 hours (one generation). P. falciparum luciferase growth in erythrocytes, 48 h. Potency, µM (highest dose often 28.7 µM), for the others: top-dose activity change, negative = inhibition, usual class: inhibitors. 310,000 compounds, 5.9% hits. AID 504832; also: potency is read from the fitted curve at half-maximal effect; % is scaled to controls: 0 for no effect and ±100 for the full control effect
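Read-out is firefly luciferase luminescence from an integrated reporter in P. falciparum, so falling signal marks reduced parasite growth. Infected erythrocytes were at 2% hematocrit and 0.1% parasitemia (final) in Albumax-supplemented RPMI 1640.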
Shiga toxin inh: blocks Shiga toxin action in Vero cells; Vero cells, Shiga toxin protein synthesis inhibition reporter; inhibition, % at 38.7 µM; 290,000 compounds, 9.2% hits; AID 2315; in the data active = inhibition mostly above about 28%, no sharp cut-off; inactive = mostly below about 43%; also: 0% is about no effect
Numbers without * were called inactive; ? = inconclusive; · = no result shown; + = active, no number; [ ] = another dose, or the depositor's remark. The list is not random: actives were taken first. Their share in the collection is about 21%. Unless noted, calls follow the shape of the dose curve; as a rule, active = well fitted inhibition curve with a large enough effect; inconclusive = small, poorly fitted or top-dose-only effect, or another doubt; inactive = no such curve, though single readings can be large or run the other way.

SMILES	Cycloheximide cs	Pf growth 96h	NS1 inh	SARS PLP yeast	Pf growth 48h	Shiga toxin inh
Clc1cc(Br)ccc1OCCCn1ccnc1	-1.9	?	1.2%	-45.9%	?	29.0
COc1ccccc1CNC(=O)CCc1nnc2ccc(NCCCN3CCCC3=O)nn12	-4.0	11.8%	8.0%	4.0%	-1.7%	-6.5
C/C=C/c1ccc(OCC(=O)Nc2cc(S(=O)(=O)N3CCOCC3)ccc2N2CCCC2)c(OC)c1	·	?	·	-0.8%	13.1µM*	·
CC(C)(C)C1CCc2c(sc(NC(=O)C3CCCO3)c2C(N)=O)C1 (stereo not drawn)	3.6	30.3%	-23.8%	-9.0%	?	10.2
Cc1cc(C)n(-c2ccc([N+](=O)[O-])cc2-c2nn[nH]n2)n1	6.8	4.8%	·	0.3%	39.5%	2.7
COc1cc(SC)ccc1C(=O)Nc1nc(C)cc(C)n1	-2.3	?	-20.8%	-2.3%	43.4%	-1.4
Cc1cccc(C(=O)n2cnnc2N)c1	7.2	-48.9%	4.5%	0.6%	10.4µM*	-11.3
NC(=O)c1cccnc1Oc1ccc(Cl)cc1Cl	2.4	22.2%	0.6%	-1.2%	39.4%	8.2
COc1ccc(/C=C\C(=O)NCc2ccc3[nH]c(C)cc3c2)cc1OC	-1.9	-28.0%	?	18.9%	-2.5%	-9.4
CC(O)C(=O)N/N=C/c1cccc2ccccc12 (stereo not drawn)	20.5	19.9%	-6.4%	9.8%	?	3.4
Cc1ccc(NC(=O)C(C)Oc2ccccc2)cc1S(=O)(=O)N1CCCCCC1 (stereo not drawn)	·	?	·	6.5%	6.57µM*	·
CCN(CC)CCCNC(=S)N1CCN(c2nc(-c3ccc(F)cc3)cs2)CC1	-12.2	-19.6%	17.2%	-1.3%	9.28µM*	·
Cc1ccc(NC(=O)c2sc3nc(N4CCOCC4)c4c(c3c2N)CC(C)(C)OC4)cc1	22.3*	68.9%	-5.4%	-4.3%	?	6.5
CC1C(=O)N2CCCc3cc(NC(=O)C(=O)NCc4ccc5c(c4)OCO5)cc1c32 (stereo not drawn)	·	7.38µM*	·	1.0%	8.28µM*	·
O=S(=O)(c1ccc(N=C2NN=C(c3cc(F)ccc3F)CS2)cc1)N1CCOCC1	5.9	?	·	-1.8%	2.33µM*	2.7
Clc1ccc(OCc2cc(-c3ccccc3)no2)cc1Cl	44.6*	36.7%	-2.9%	-6.0%	55.6%	+
Cc1c(C#N)c(SCC(N)=O)nc2c1CCCC2	-6.9	9.28µM*	?	3.1%	7.6%	-15.5
CNC(=O)C[C@@H](N)C(=O)N[C@@H](C(=O)N[C@@H]1C(=O)N2[C@@H]1SC(C)(C)[C@@H]2C(=O)O)c1ccc(O)cc1	·	?	·	·	3.8%	·
CCOC(=O)Cc1csc(NC(=O)c2ccco2)n1	49.7*	·	8.4%	-5.9%	77.5%	50.2*
O=C1NC(=O)C(c2cn(-c3ccccc3)nc2-c2ccc(F)cc2)N1 (stereo not drawn)	-2.9	?	10.7%	5.4%	4.65µM*	-5.5
CCOC(=O)c1c(C)c2c(n1C)CCC/C2=N\O	11.7	11.7µM*	-13.8%	1.0%	21.8%	17.6
O=C(Cn1ccc(C(F)(F)F)n1)N/N=C/c1ccc(N2CCOCC2)cc1	1.3	13.9%	3.9%	-1.0%	-7.0%	-9.1
CC(Nc1ncnc2nc[nH]c12)c1ccccc1 (stereo not drawn)	2.2	13.1µM*	-32.0%	3.2%	?	12.3
Nc1cc([N+](=O)[O-])cc2oc(-c3ccccc3)cc12	53.0*	12.1%	2.0%	-1.3%	128.7%	53.5*
Fc1ccc(Sc2ccccc2CNC2=NCCN2)cc1	-1.8	2.08µM*	-27.7%	-51.1%	5.86µM*	-1.1
SMILES	Cycloheximide cs	Pf growth 96h	NS1 inh	SARS PLP yeast	Pf growth 48h	Shiga toxin inh
O=c1[nH]c(=S)[nH]c(O)c1N=Nc1ccc(OC(F)F)cc1	19.1	10.8%	·	-5.3%	5.6%	37.4
Cc1cc(C)n(CC(=O)NNC(=O)C2CC(=O)N(Cc3ccccc3Cl)C2)n1 (stereo not drawn)	-1.8	34.8%	7.7%	3.5%	17.4%	1.6
N#Cc1cc2c(nc1SCC(=O)N1CCOCC1)CCCCC2	42.0*	·	8.5%	-10.6%	238.8%	101.4*
O=C(Nc1cc2cc([N+](=O)[O-])ccc2oc1=O)c1cccs1	27.7*	15.6%	·	1.8%	99.8%	52.3*
Cc1cc(N/C(=N/S(=O)(=O)c2ccc(F)cc2)c2ccccc2)n(-c2ccccc2)n1	-3.6	2.2%	1.4%	-1.8%	-1.8%	-5.6
CCN(CCC(=O)O)c1ccccc1	5.0	·	15.6%	-3.5%	5.0%	5.0
CSc1ccc(Cl)c(C(=O)Nc2ccc(Cl)cn2)c1	1.2	7.38µM*	-2.7%	-0.7%	11.4%	1.2
COc1ccc(-c2cc(=O)c3cc(O)ccc3o2)cc1	53.2*	313.5%	1.2%	-1.4%	192.7%	62.0*
CCc1ccc(C(=O)N2CCN(c3ccc(NC(=O)c4ccco4)cc3)CC2)cc1	-0.8	25.1%	5.4%	-7.4%	32.3%	-2.9
N=C1c2ccccc2CN1CC(=O)c1ccccc1	41.1*	225.2%	-5.4%	0.7%	173.9%	40.3*
O=C(CSc1nnc(NC(=O)c2ccccc2[N+](=O)[O-])s1)NCC1CCCO1 (stereo not drawn)	3.9	13.1µM*	11.4%	6.0%	21.1%	40.0
O=C(COC(=O)Cc1ccccc1F)NC(=O)NC1CCCC1	·	·	·	0.0%	·	·
CC(C)(C)NC(=S)Nc1cccc(C(F)(F)F)c1	7.8	?	12.6%	16.7%	?	4.3
Cc1ccc(OCCCn2ccnc2)c([N+](=O)[O-])c1	-1.7	6.57µM*	1.1%	-7.5%	-6.5%	2.8
Nc1ccccc1O.O.O=C(O)[C@H]1[O][Sb][O][C@H]1C(=O)O	·	·	-2.6%	·	·	·
CCN1CCCC1CNCC(O)COc1ccc(C(C)(C)C)cc1C (stereo not drawn)	-2.2	11.7µM*	·	-1.4%	10.4µM*	-30.3
CC12CCC(=O)N1C(C(=O)N1CCN(S(=O)(=O)c3cccc(C(F)(F)F)c3)CC1)CS2 (stereo not drawn)	·	4.6%	·	-7.6%	0.0%	·
CC[n+]1ccc(/C=C/c2c[nH]c3ccccc23)cc1	-2.0	?	-1.2%	-2.1%	0.522µM*	0.8
CCCOc1ncnc2c1sc1nc3c(cc12)COC(C)(C)C3	10.5	38.7%	-0.9%	0.2%	50.7%	15.8
Cc1c(OC(C)C(=O)NC2CC(C)(C)NC(C)(C)C2)ccc2c3c(c(=O)oc12)CCC3 (stereo not drawn)	-5.0	?	2.7%	-0.8%	?	44.1
CC(C)Oc1ccc(C(CC(=O)O)NC(=O)C(Sc2ccccc2)c2ccccc2)cc1 (stereo not drawn)	-7.0	?	·	1.6%	-7.5%	5.7
COc1cccc(CN(C)C(=O)c2cccc(OCc3ccccc3)c2)c1	7.6	33.1%	-16.7%	-33.5%	11.2%	21.8
CC1=NN(C(=O)COc2ccccc2)C(O)(c2ccccc2)C1 (stereo not drawn)	-2.3	5.4%	10.2%	15.4%	-0.4%	-9.9
COc1cc(S(=O)(=O)Nc2ccccc2N2CCCCC2)ccc1NC(C)=O	·	?	·	0.7%	-25.0%	·
CC(C)Oc1cccc(C(=O)NC(=S)Nc2ccccc2)c1	93.6*	85.9%	-5.4%	-32.8%	266.4%	119.7*

Compound activity deposited in PubChem BioAssay by National Center for Advancing Translational Sciences (NCATS).
